# Measurements as given in PubChem BioAssay (EPA / NIEHS).
# More than one record can exist for a structure, and the calls need not agree. Activity calls are given as the source filed them. Rule for the calls: active = hit-call score of the fitted dose curve at least 0.9, where 1 is the maximum; inactive = score below 0.9.
# Test system: not listed separately
# Experiment: ATG_Oct_MLP_CIS: Attagene CIS-FACTORIAL HepG2 Assay for human Octamer-Binding Transcription Factor (Oct) (AID 2282993)
# Conditions: HepG2 Attagene cis-factorial Oct reporter, mRNA; actives raise or lower the signal
# Summary of the method: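 Using HepG2 cells bearing transfected cis-reporter constructs, mRNA induction was read after 24 h by fluorescent RT-PCR and capillary electrophoresis, with DMSO defining baseline for gain- or loss-of-signal fits.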
Structure (SMILES),outcome,AC50
OC(CCl)CCl,inactive,
CCCCCCCCN(C)C,inactive,
CCCC(CCC)C(=O)O,inactive,
OCCNCCO,inactive,
CC[C@H](C)C(=O)O[C@H]1C[C@H](O)C=C2C=C[C@H](C)[C@H](CC[C@@H](O)C[C@@H](O)CC(=O)O)[C@H]21,inactive,
CC(C)CCCCCCOC(=O)C1CCCCC1C(=O)OCCCCCCC(C)C (stereo not given),inactive,
c1ccc(C(O[C@@H]2CCCN(CCc3ccc4c(c3)OCO4)C2)c2ccccc2)cc1,,23.3 µM (active)
NNC(=O)c1ccncc1,inactive,
O=c1[nH]cnc2c1ncn2[C@H]1CC[C@@H](CO)O1,inactive,
OCc1c[nH]c2ccccc12,inactive,
c1ccc2cc3ccccc3cc2c1,inactive,
Cc1nccn1-c1ccc(Sc2cccc(C3(C(N)=O)CCOCC3)c2)cc1,,3.22 µM (active)
CC(C)C(=O)Nc1ccc([N+](=O)[O-])c(C(F)(F)F)c1,,26.1 µM (active)
CCCCCOC(C)=O,inactive,
OC(Cn1cncn1)(Cn1cncn1)c1ccc(F)cc1F,inactive,
COCc1nnc(-c2ccc[n+]([O-])c2)n1-c1c(Cl)c(Cl)cc2[nH]c(=O)c(=O)[nH]c12,inactive,
CCc1cccc(CC)c1N,inactive,
CCn1nc(C)c2c1C(=O)NCC(c1ccc(O)cc1)=N2,inactive,
FC(F)C(F)(F)COCC1CO1 (stereo not given),inactive,
Cc1ncc([C@@H](CCCCCCc2ccc3c(n2)NCCC3)CC(=O)O)cn1,inactive,
CCCc1ccccc1,inactive,
O=C(O)c1cccc(C[C@@H]2COc3ccc(OCc4nc5cc(F)ccc5s4)cc3[C@@H]2O)c1,,159 µM (active)
NC(=O)NN=Cc1ccc([N+](=O)[O-])o1,inactive,
CCCCCCCCCCCCCCCCOS(=O)(=O)O,inactive,
O=C1CN(N=Cc2ccc([N+](=O)[O-])o2)C(=O)N1,inactive,
OCCOCCOCCO,inactive,
O=C(O)c1ccc2c(c1)nc(C(=O)NC1CCN(C3CC3)CC1)n2Cc1cc(-c2ccc(Cl)s2)on1,inactive,
CCCCC(CC)C(=O)OCCOCCOCCOC(=O)C(CC)CCCC (stereo not given),inactive,

# Molecular target: Cellular tumor antigen p53 (Homo sapiens) (UniProt P04637)
# Experiment: ATG_p53_CIS: Attagene CIS-FACTORIAL HepG2 Assay for human p53 Transcription Factor (AID 2282994)
# Conditions: HepG2 p53 cis-element reporter, Attagene mRNA; actives raise or lower the signal
# Summary of the method: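 Endogenous p53 activity read in transiently transfected HepG2 from a cis-element-driven reporter transcript after 24 h exposure. RNA reverse-transcribed, PCR-amplified, fluorescently labelled and sized by capillary electrophoresis; gain or loss fitted against DMSO baseline.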
# Cellular tumor antigen p53 (Homo sapiens), sequence (P04637 whole entry, looked up): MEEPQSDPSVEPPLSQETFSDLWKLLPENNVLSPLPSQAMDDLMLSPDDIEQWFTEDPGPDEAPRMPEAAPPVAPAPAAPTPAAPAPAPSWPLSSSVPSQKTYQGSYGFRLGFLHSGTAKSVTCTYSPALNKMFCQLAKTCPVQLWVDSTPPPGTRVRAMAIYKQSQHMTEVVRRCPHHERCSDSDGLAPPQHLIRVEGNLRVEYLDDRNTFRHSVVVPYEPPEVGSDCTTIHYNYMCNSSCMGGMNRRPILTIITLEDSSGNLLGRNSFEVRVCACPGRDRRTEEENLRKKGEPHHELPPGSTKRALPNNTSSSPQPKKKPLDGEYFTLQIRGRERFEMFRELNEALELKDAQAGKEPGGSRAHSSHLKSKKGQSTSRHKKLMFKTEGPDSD
Structure (SMILES),outcome,AC50
OC(CCl)CCl,inactive,
CCCCCCCCN(C)C,inactive,
c1ccc(C(O[C@@H]2CCCN(CCc3ccc4c(c3)OCO4)C2)c2ccccc2)cc1,,52.6 µM (active)
NNC(=O)c1ccncc1,inactive,
OCc1c[nH]c2ccccc12,inactive,26.8 µM (active)
c1ccc2cc3ccccc3cc2c1,inactive,
OC(Cn1cncn1)(Cn1cncn1)c1ccc(F)cc1F,inactive,
CCc1cccc(CC)c1N,inactive,
CCn1nc(C)c2c1C(=O)NCC(c1ccc(O)cc1)=N2,,2.9 µM (active)
FC(F)C(F)(F)COCC1CO1 (stereo not given),inactive,
CCCc1ccccc1,inactive,
O=C(O)c1cccc(C[C@@H]2COc3ccc(OCc4nc5cc(F)ccc5s4)cc3[C@@H]2O)c1,inactive,
NC(=O)NN=Cc1ccc([N+](=O)[O-])o1,inactive,
CCCCCCCCCCCCCCCCOS(=O)(=O)O,,24.9 µM (active)
O=C1CN(N=Cc2ccc([N+](=O)[O-])o2)C(=O)N1,inactive,
OCCOCCOCCO,inactive,
O=C(O)c1ccc2c(c1)nc(C(=O)NC1CCN(C3CC3)CC1)n2Cc1cc(-c2ccc(Cl)s2)on1,inactive,
CCCCC(CC)C(=O)OCCOCCOCCOC(=O)C(CC)CCCC (stereo not given),inactive,

# Read-out: not listed separately
# Experiment: BSK_3C_TissueFactor: BioMAP Diversity Plus: 3C Assay for Tissue Factor Biomarker Activity (AID 2282997)
# Conditions: BioMAP 3C HUVEC, tissue factor biomarker readout; actives raise or lower the signal
# Summary of the method: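 In this endothelial system, HUVEC are treated for 24 h and Tissue Factor is assessed by ELISA, normalised to DMSO.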
Structure (SMILES),outcome,AC50
OC(CCl)CCl,inactive,
CCCCCCCCN(C)C,inactive,
CCCC(CCC)C(=O)O,inactive,
OCCNCCO,inactive,
CC[C@H](C)C(=O)O[C@H]1C[C@H](O)C=C2C=C[C@H](C)[C@H](CC[C@@H](O)C[C@@H](O)CC(=O)O)[C@H]21,inactive,
CC(C)CCCCCCOC(=O)C1CCCCC1C(=O)OCCCCCCC(C)C (stereo not given),inactive,
c1ccc(C(O[C@@H]2CCCN(CCc3ccc4c(c3)OCO4)C2)c2ccccc2)cc1,inactive,
NNC(=O)c1ccncc1,inactive,
O=c1[nH]cnc2c1ncn2[C@H]1CC[C@@H](CO)O1,inactive,
OCc1c[nH]c2ccccc12,,0.133 µM (active)
c1ccc2cc3ccccc3cc2c1,,2.03 µM (active)
Cc1nccn1-c1ccc(Sc2cccc(C3(C(N)=O)CCOCC3)c2)cc1,,8.83 µM (active)
CC(C)C(=O)Nc1ccc([N+](=O)[O-])c(C(F)(F)F)c1,inactive,
CCCCCOC(C)=O,inactive,
OC(Cn1cncn1)(Cn1cncn1)c1ccc(F)cc1F,inactive,
COCc1nnc(-c2ccc[n+]([O-])c2)n1-c1c(Cl)c(Cl)cc2[nH]c(=O)c(=O)[nH]c12,inactive,
CCc1cccc(CC)c1N,inactive,
CCn1nc(C)c2c1C(=O)NCC(c1ccc(O)cc1)=N2,inactive,
FC(F)C(F)(F)COCC1CO1 (stereo not given),inactive,
Cc1ncc([C@@H](CCCCCCc2ccc3c(n2)NCCC3)CC(=O)O)cn1,inactive,
CCCc1ccccc1,inactive,
O=C(O)c1cccc(C[C@@H]2COc3ccc(OCc4nc5cc(F)ccc5s4)cc3[C@@H]2O)c1,inactive,
NC(=O)NN=Cc1ccc([N+](=O)[O-])o1,inactive,
CCCCCCCCCCCCCCCCOS(=O)(=O)O,inactive,
O=C1CN(N=Cc2ccc([N+](=O)[O-])o2)C(=O)N1,inactive,
OCCOCCOCCO,inactive,
O=C(O)c1ccc2c(c1)nc(C(=O)NC1CCN(C3CC3)CC1)n2Cc1cc(-c2ccc(Cl)s2)on1,inactive,
CCCCC(CC)C(=O)OCCOCCOCCOC(=O)C(CC)CCCC (stereo not given),inactive,
